In PubChem BioAssay (NCI):
About 79,000 compounds went through this panel and 15% of them were active in at least one assay; those are over-represented in the sample as a whole. Activity calls are given as the source filed them. Cut-off read from the data, not from the text of the source: active = growth inhibition above about 70%; inactive = the rest.

Key:
[1] = NCI Yeast Anticancer Drug Screen. Data for the rad52 strain (AID 147);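 note: 0% = growth of vehicle-treated control cultures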; settings: S. cerevisiae rad52 mutant growth inhibition, stronger effect = higher value
Summary of the method: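 Here a repair-compromised yeast strain receives each compound; its growth is then quantified and normalised to vehicle-only controls.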

[2] = NCI Yeast Anticancer Drug Screen. Data for the wt1 strain (AID 149);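 note: 0% = growth of vehicle-treated wt1 cultures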; settings: S. cerevisiae wt1 strain (SPY 50644) growth inhibition, stronger effect = higher value
Summary of the method: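 Vehicle-normalised growth inhibition; strain wt1; compound exposure.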

[3] = NCI Yeast Anticancer Drug Screen. Data for the rad50EPP+ strain (AID 151);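 note: 0% = growth of vehicle-treated control cultures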; settings: S. cerevisiae rad50 mutant strain, stronger effect = higher value
Summary of the method: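 Read-out is yeast growth inhibition relative to vehicle; cells used were the rad50EPP+ strain.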

[4] = NCI Yeast Anticancer Drug Screen. Data for the mgt1 strain (AID 153); settings: S. cerevisiae mgt1 mutant growth inhibition, stronger effect = higher value
Summary of the method: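 Measured: inhibition of mgt1 yeast growth by compound, normalized to vehicle-treated cultures.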

[5] = NCI Yeast Anticancer Drug Screen. Data for the rad50 strain (AID 155);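 note: 0% = growth of vehicle-only cultures of the same strain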; settings: S. cerevisiae rad50 strain growth inhibition, stronger effect = higher value
Summary of the method: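 A DNA repair-deficient yeast mutant serves as the test organism; compound-induced growth inhibition is calculated against vehicle-treated cells.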

[6] = NCI Yeast Anticancer Drug Screen. Data for the mec2-1 strain (AID 157); settings: S. cerevisiae mec2-1 strain, stronger effect = higher value
Summary of the method: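 Using mec2-1 yeast: add compound, measure growth, express inhibition versus vehicle-treated cultures.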

[7] = NCI Yeast Anticancer Drug Screen. Data for the rad14 strain (AID 159);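 note: 0% = growth of vehicle-treated control cultures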; settings: S. cerevisiae rad14 strain growth inhibition, stronger effect = higher value
Summary of the method: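 Vehicle-treated cultures served as the baseline for growth inhibition of a DNA repair-mutant yeast strain exposed to each compound.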

[8] = NCI Yeast Anticancer Drug Screen. Data for the sgs1 mgt1 strain (AID 161);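 note: 0% = growth of cultures given vehicle only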; settings: S. cerevisiae sgs1 mgt1 strain, stronger effect = higher value
Summary of the method: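 Growth of a repair-deficient yeast mutant was monitored after compound treatment and expressed as inhibition relative to vehicle-treated cultures.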

[9] = NCI Yeast Anticancer Drug Screen. Data for the CLN2oe strain (AID 163);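 note: 0% = growth of vehicle-only control cultures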; settings: S. cerevisiae CLN2oe strain, stronger effect = higher value
Summary of the method: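 Whole-cell yeast growth assay. A strain engineered for altered cell-cycle control received compound, and inhibition relative to vehicle-treated cultures was recorded.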

[10] = NCI Yeast Anticancer Drug Screen. Data for the cln2 rad14 strain (AID 165);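 note: 0% = growth equal to vehicle treated cultures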; settings: S. cerevisiae cln2 rad14 strain, stronger effect = higher value
Summary of the method: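 Yeast strain cln2 rad14, bearing defects in cell cycle control and DNA repair, serves as the test system; values reflect growth inhibition compared with vehicle.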

[11] = NCI Yeast Anticancer Drug Screen. Data for the bub3 strain (AID 167); settings: S. cerevisiae bub3 mutant strain, stronger effect = higher value
Summary of the method: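 Inhibition values come from growth of compound-treated mutant yeast normalised to vehicle-treated controls.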

[12] = NCI Yeast Anticancer Drug Screen. Data for the wt2 strain (AID 169);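 note: 0% = growth of vehicle-treated yeast cultures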; settings: S. cerevisiae wt2 strain growth inhibition, stronger effect = higher value
Summary of the method: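 Treated yeast vs. vehicle-treated yeast: growth inhibition determined.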

[13] = NCI Yeast Anticancer Drug Screen. Data for the mlh1 strain (AID 171);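 note: 0% = growth of vehicle-treated control cultures of the same strain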; settings: S. cerevisiae mlh1 strain growth inhibition, stronger effect = higher value
Summary of the method: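 A yeast strain with a defined genetic lesion serves as the test organism. Cultures receive compound or vehicle, and growth is measured.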

[14] = NCI Yeast Anticancer Drug Screen. Data for the sgs1 strain (AID 173);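 note: 0% = growth of vehicle-only control cultures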; settings: S. cerevisiae sgs1 mutant, stronger effect = higher value
Summary of the method: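 A genetically defined yeast mutant is incubated with the test compound, and its growth is compared to that of the same strain given vehicle.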

[15] = NCI Yeast Anticancer Drug Screen. Data for the mlh1 rad18 strain (AID 175); settings: S. cerevisiae mlh1 rad18 strain growth inhibition, stronger effect = higher value
Summary of the method: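 Steps: expose repair-defective yeast to compound; measure growth; express inhibition against vehicle-treated controls.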

[16] = NCI Yeast Anticancer Drug Screen. Data for the rad18 strain (AID 177); settings: S. cerevisiae rad18 mutant growth inhibition, stronger effect = higher value
Summary of the method: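 Measured value is growth inhibition of a yeast strain bearing a DNA repair alteration, referenced to vehicle-treated cells.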

[17] = at 5.0 µM (retest, dose inferred, filed as 0.5)
[18] = at 50.0 µM (retest, dose inferred, filed as 5.0)

Measured: growth inhibition

CCC1(O)C(=O)OCc2c1cc1n(c2=O)Cc2c-1nc1ccccc1c2OC (stereo not given)
active: [1]; at 1.2 µM 80% | [1]; at 3.7 µM 90% | [1]; at 11.0 µM 93% | [1]; at 33.0 µM 93% | [1]; at 100.0 µM 90% | [5]; at 1.2 µM 85% | [5]; at 3.7 µM 93% | [5]; [17] 94% | [5]; at 11.0 µM 94% | [5]; at 33.0 µM 94% | [5]; [18] 90% | [5]; at 50.0 µM 71.2% | [5]; at 100.0 µM 93%
inactive: [2]; at 1.2 µM 11% | [2]; at 3.7 µM 12% | [2]; at 11.0 µM 13% | [2]; at 33.0 µM 12% | [2]; at 100.0 µM 11% | [3]; at 1.2 µM 15% | [3]; at 3.7 µM 28% | [3]; at 11.0 µM 10% | [3]; at 33.0 µM 22% | [3]; at 100.0 µM 27% | [4]; at 1.2 µM -1% | [4]; at 3.7 µM 10% | [4]; at 11.0 µM 4% | [4]; at 33.0 µM 8% | [4]; at 100.0 µM -10% | [6]; at 1.2 µM 1% | [6]; at 3.7 µM 13% | [6]; [17] 54% | [6]; at 11.0 µM 28% | [6]; at 33.0 µM 41% | [6]; [18] 62% | [6]; at 50.0 µM 33.1% | [6]; at 100.0 µM 43% | [7]; at 1.2 µM 6% | [7]; at 3.7 µM 17% | [7]; at 11.0 µM 15% | [7]; at 33.0 µM 20% | [7]; at 100.0 µM 15% | [8]; [17] 31% | [8]; [18] 33% | [8]; at 50.0 µM -13.6% | [9]; at 1.2 µM -8% | [9]; at 3.7 µM 8% | [9]; at 11.0 µM 16% | [9]; at 33.0 µM 24% | [9]; at 100.0 µM 27% | [10]; [17] 19% | [10]; [18] 18% | [10]; at 50.0 µM 2.7% | [11]; at 1.2 µM -10% | [11]; at 3.7 µM -1% | [11]; [17] 6% | [11]; at 11.0 µM 0% | [11]; at 33.0 µM 0% | [11]; [18] 11% | [11]; at 50.0 µM -41.5% | [11]; at 100.0 µM -13% | [12]; at 1.2 µM 10% | [12]; at 3.7 µM -5% | [12]; at 11.0 µM -10% | [12]; at 33.0 µM 2% | [12]; at 100.0 µM -17% | [13]; at 1.2 µM 7% | [13]; at 3.7 µM 19% | [13]; at 11.0 µM 22% | [13]; at 33.0 µM 20% | [13]; at 100.0 µM 8% | [14]; at 1.2 µM 12% | [14]; at 3.7 µM 18% | [14]; at 11.0 µM 20% | [14]; at 33.0 µM 25% | [14]; at 100.0 µM 8% | [15]; [17] 43% | [15]; [18] 33% | [16]; at 1.2 µM 1% | [16]; at 3.7 µM -4% | [16]; at 11.0 µM 5% | [16]; at 33.0 µM 1% | [16]; at 100.0 µM 1%

O=C(Nc1cc(Cl)ccc1Cl)C(Cl)(Cl)Cl
inactive: [1]; at 1.2 µM 1% | [1]; at 3.7 µM 6% | [1]; at 11.0 µM 12% | [1]; at 33.0 µM 22% | [1]; at 100.0 µM 30% | [2]; at 1.2 µM 0% | [2]; at 3.7 µM 2% | [2]; at 11.0 µM 4% | [2]; at 33.0 µM 6% | [2]; at 100.0 µM 6% | [3]; at 1.2 µM 2% | [3]; at 3.7 µM 8% | [3]; at 11.0 µM 14% | [3]; at 33.0 µM 22% | [3]; at 100.0 µM 25% | [4]; at 1.2 µM 1% | [4]; at 3.7 µM 3% | [4]; at 11.0 µM 6% | [4]; at 33.0 µM 5% | [4]; at 100.0 µM -22% | [5]; at 1.2 µM 2% | [5]; at 3.7 µM 6% | [5]; [17] 16% | [5]; at 11.0 µM 13% | [5]; at 33.0 µM 26% | [5]; [18] 41% | [5]; at 50.0 µM 53.9% | [5]; at 100.0 µM 26% | [6]; at 1.2 µM 1% | [6]; at 3.7 µM 6% | [6]; [17] -4% | [6]; at 11.0 µM 11% | [6]; at 33.0 µM 19% | [6]; [18] 58% | [6]; at 50.0 µM 61.3% | [6]; at 100.0 µM 25% | [7]; at 1.2 µM 3% | [7]; at 3.7 µM 6% | [7]; at 11.0 µM 13% | [7]; at 33.0 µM 21% | [7]; at 100.0 µM 30% | [8]; [17] 1% | [8]; [18] 32% | [8]; at 50.0 µM 24.1% | [9]; at 1.2 µM 4% | [9]; at 3.7 µM 5% | [9]; at 11.0 µM 10% | [9]; at 33.0 µM 7% | [9]; at 100.0 µM 9% | [10]; [17] 32% | [10]; [18] -6% | [10]; at 50.0 µM -52.4% | [11]; at 1.2 µM -1% | [11]; at 3.7 µM 3% | [11]; [17] -11% | [11]; at 11.0 µM 8% | [11]; at 33.0 µM 10% | [11]; [18] 31% | [11]; at 50.0 µM 28.1% | [11]; at 100.0 µM 12% | [12]; at 1.2 µM 1% | [12]; at 3.7 µM 2% | [12]; at 11.0 µM 5% | [12]; at 33.0 µM 3% | [12]; at 100.0 µM 6% | [14]; at 1.2 µM 1% | [14]; at 3.7 µM 3% | [14]; at 11.0 µM 7% | [14]; at 33.0 µM 10% | [14]; at 100.0 µM 19% | [15]; [17] -1% | [15]; at 50.0 µM 63.6% | [16]; at 1.2 µM 2% | [16]; at 3.7 µM 4% | [16]; at 11.0 µM 16% | [16]; at 33.0 µM 23% | [16]; at 100.0 µM 31%
active: [15]; [18] 70%
